The text below walks through data of PubChem BioAssay AID602449 (Sanford-Burnham Center for Chemical Genomics, 2012).

SMILES strings stand for the structures. Several values for one entry are separate records, joined by “and”; a condition that tells them apart may be missing. Equal values may be shown once. Out of some 360,000 compounds screened, about 5,000 (1.4%) were called active.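 How the source made its calls: active means inhibition of 50% or more, scaled per plate between neutral and stimulator controls; inactive means the rest.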 The entries come from a sample that favours actives as a whole. More than one record can exist for a structure, and the calls need not agree.

This experiment can be described thus: mitochondrial permeability transition pore inhibitors, primary screen, biochemical, isolated mouse mitochondria, absorbance (AID 602449).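 Further: 0% = DMSO wells given calcium and 100% = 1 mM EGTA wells.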 The conditions noted are these: Ca2+ swelling absorbance, 30 min, at 10 µM, stronger effect = higher value.
In general, inhibition refers to the change of the read-out against control, counted positive when it falls. Take `CC(Cc1cccs1)NC(=O)c1cccc(Cl)c1` (stereo not given): the inhibition was 4.2% (inactive). Under `CC1CCCC(NC(=O)c2cccc(N3CCCC3=O)c2)C1C` (stereo not given) stands -0.6% (inactive); under `CC1(C)OC(=O)C2=C(C[C@@H](C3CC3)O[C@H]2CCc2cccc(Cl)c2)O1`, 1% (inactive). Next, `N#CC1=C(N)Oc2cc(N)ccc2C1c1ccccc1` (stereo not given): -0.1% (inactive). Under `S=C(Nc1ccccc1)Nc1ccc2ccccc2c1` stands 67.5% (active); under `COc1nc(NC2CCCCC2)nc(N2CCCCCC2)n1`, 20.8% (inactive); under `COc1ccc(CNc2nccs2)cc1`, 0.7% (inactive). Regarding `Cc1ccc2nnn(Cc3cccc(C(C)(C)C)c3O)c2c1`, the inhibition was 93.7% (active). Take `C/C(=N\NC(=O)c1ccc(C)cc1)C1C(=O)c2ccccc2C1=O`: the inhibition was 57.8% (active). Next, `CN(CCc1ccccc1)C(=O)c1cccc(NC(=O)Cc2cccc(NC(=O)C3CCCN(C(=O)CCc4ccccc4)C3)c2)c1` (stereo not given): -0.3% (inactive). Under `COc1cccc(NC(=O)Nc2nnc(N3CCCCC3C)s2)c1` (stereo not given) stands 0.5% (inactive); under `O=C1c2ccccc2C(=O)C1C(=O)C1CC1`, -0.9% (inactive). Under `Cc1nc(N2CCC(C)CC2)c2c(C)c(C(=O)Nc3cc(F)ccc3C)sc2n1` stands 13.5% (inactive); under `COCCn1c(CN2CCC(Cc3ccccc3)CC2)nc2c1c(=O)n(C)c(=O)n2C`, 83.7% (active); under `CCCS(=O)(=O)N1CCCC(C(=O)NCCN2CCCCC2C)C1` (stereo not given), -1.3% (inactive). On to `O=C(Nc1nc2ccc([N+](=O)[O-])cc2s1)c1ccncc1`, for which the inhibition was 68.5% (active). Under `CCOc1cc(-c2nc3cc(C)ccn3c2NCC2CCCO2)ccc1O` (stereo not given) stands -0.2% (inactive); under `O=C(c1ccncc1)N1CCN(S(=O)(=O)c2cccc([N+](=O)[O-])c2)CC1`, -0.5% (inactive).

In the case of `Cc1ccc(F)cc1NC(=O)CSCc1c(C)noc1C`, the inhibition is -0.3% (inactive).

For the compound `O=C(NNc1ccccc1Cl)C(O)(c1cccc(C(F)(F)F)c1)c1cccc(C(F)(F)F)c1`, the inhibition is 90% (active). Under `OC(COc1ccc(CN2CCSCC2)cc1)CN1CCCCC1` (stereo not given) stands 1.1% (inactive); under `Cc1cc(Cl)c(S(=O)(=O)NCCC(=O)O)cc1OCC(N)=O`, -1.7% (inactive); under `O=C(Cc1ccccc1)N1CCN(S(=O)(=O)c2ccc([N+](=O)[O-])cc2)CC1`, -3.8% (inactive).

Regarding `COCCn1c(SCC(=O)Nc2cc(OC)ccc2OC)nc2c(c1=O)SC(C)C2` (stereo not given), the inhibition is 1.2% (inactive). Next, `O=C(CSc1ncn[nH]1)Nc1nc(-c2cccc([N+](=O)[O-])c2)cs1`: 8.3% (inactive); `CCOC(=O)C1(Cc2ccc(O)cc2)NC(c2ccccc2F)C2C(=O)N(C)C(=O)C21` (stereo not given): -1.2% (inactive). `COc1ccccc1N1CCN(Cc2ccc(OC)c3ccccc23)CC1`: the inhibition is 1.3% (inactive). Next, `COc1ccc(OCCCC(=O)OC(C)C(=O)Nc2ccccc2[N+](=O)[O-])cc1` (stereo not given): 0.5% (inactive).

On to `Cc1nnc(SC(C(=O)Nc2cc(Cl)cc(Cl)c2)c2ccccc2)[nH]c1=O` (stereo not given), for which the inhibition is 86.4% (active). Under `Cc1ccc(CC(=O)Nc2ccc(S(=O)(=O)N3CCOCC3)cc2)cc1C` stands 1% (inactive); under `CC(C)C[C@H](NC(=O)C1CC(=O)N(c2ccc3c(c2)OCCO3)C1)C(=O)NC1CCCC1` (stereo not given in full), -0.1% (inactive). Next, `CC(C)(C)c1ccc(CCC2OCC(CN3CCOCC3)O2)cc1` (stereo not given): 3.3% (inactive); `COc1cc(NC(=O)c2cncc(-c3ccc(C#N)cc3)c2)cc(C(=O)Nc2cccc(C(F)(F)F)c2)c1`: 93.8% (active) and 48.4% (inactive); `Cc1cccc(NC(=S)N2CCC(c3nc4ccccc4s3)CC2)c1`: 3% (inactive).

For `CC(=O)c1c(C)oc2ccc(NS(=O)(=O)c3ccccc3)cc12`, the inhibition was -0.4% (inactive). For the compound `CCc1cc(=O)oc2cc(C)cc(OC(C)C(=O)O)c12` (stereo not given), the inhibition is 1.3% (inactive). Next, `Cc1cc(C(=O)NC2CCN(Cc3ccccc3)CC2)n[nH]1`: -1.6% (inactive). Next, `O=C(CN1CCN(c2ccccc2O)CC1)NC(=O)NCc1ccccc1`: 1.2% (inactive).

In the case of `CC(C)C[C@H]1CN([C@@H](CC(C)C)CN2CCC[C@@H]2CN2C(=O)C(=O)NC[C@@H]2Cc2ccccc2)C(=O)C(=O)N1CCc1ccccc1`, the inhibition was 1.7% (inactive). On to `Cc1ccc(C)c(NC(=O)COC(=O)c2nn(C)c(=O)c3ccccc23)c1`, for which the inhibition was 1.4% (inactive). Under `O=C(c1ccccn1)c1ncc(C(F)(F)F)cc1Cl` stands -0.8% (inactive); under `COc1ccccc1CNC(=O)CCCNS(=O)(=O)c1cccc2nsnc12`, -0.6% (inactive); under `COc1ccc(N(C)S(=O)(=O)c2ccc3c(c2)CC(C)N3C(=O)C2CC2)c(OC)c1` (stereo not given), 0.9% (inactive).

In the case of `CC(=O)c1c(C)[nH]c(C(=O)COC(=O)CCOc2ccc(C)cc2)c1C`, the inhibition is -2.4% (inactive).

With `COc1ccc(Br)cc1C(=O)NC(=S)Nc1cc(-c2nc3ccccc3[nH]2)ccc1C`, the inhibition is 70.7% (active).

`CCOC(=O)C1C(=O)OC2(CCCC2)C1C(=O)OCC` (stereo not given): the inhibition is -1.2% (inactive).

With `CC(NC(=O)CN1CCN(Cc2ccc(Cl)cc2)C1=O)c1ccc2c(c1)OCCO2` (stereo not given), the inhibition was -2.1% (inactive).

`CN(C)CCCN1C(=O)CSC1c1ccc([N+](=O)[O-])cc1` (stereo not given): the inhibition is -0.2% (inactive). Under `COc1cccc(CNc2nc3cc(-c4csc5ccccc45)sc3c(=O)n2C)c1` stands 2.5% (inactive).

Regarding `S=C(Nc1cccc(Cl)c1)Nc1ccc2c(c1)OCCO2`, the inhibition was 53.6% (active). Next, `COc1ccc(OC)c(S(=O)(=O)N(C)CC(=O)N2CCN(c3ccccc3)CC2)c1`: -2.8% (inactive); `Clc1ncn(CCOc2ccccc2)c1Cl`: -3.1% (inactive); `Cc1ccc(NC(=O)NNC(=O)c2sccc2-n2cccc2)cc1`: 1.7% (inactive).

On to `COc1ccccc1OCCNc1cc(N2CCOCC2)ccc1[N+](=O)[O-]`, for which the inhibition was 2.8% (inactive).

As for `COc1cccc(C(C(=O)NC2CCCC2)N(C(=O)c2ccco2)c2cccc(C(C)=O)c2)c1OC` (stereo not given), the inhibition was -2.4% (inactive). For `COc1ccc(-c2noc(CCC(=O)N3CCN(c4cccc(C)c4)CC3)n2)cc1`, the inhibition is 0.4% (inactive). Under `CCCc1cc(=S)n2c([nH]c3ccccc32)c1C#N` stands 94.4% (active); under `O=C1CSc2ccc(S(=O)(=O)NCc3ccccc3)cc2N1`, -1.3% (inactive); under `CCC(C)N1C(=O)S/C(=C/c2ccc(Sc3nc4ccccc4[nH]3)o2)C1=O` (stereo not given), 91.9% (active). Under `COc1cc(C(=O)NCc2ccc3c(c2)cc(C)n3C)cc(OC)c1OC` stands 1.2% (inactive); under `O=S(=O)(Nc1cccc(-c2ccc(N3CCOCC3)nn2)c1)c1ccc(Cl)c(Cl)c1`, -0.6% (inactive). Under `CC12CN(NC(=O)c3ccc(Cl)cc3)C3(C#N)CC1CCC23C` (stereo not given) stands 8.6% (inactive); under `CS(=O)(=O)N(CC(=O)N1CCOCC1)c1cccc(Cl)c1Cl`, -0.3% (inactive). Take `CC(=O)Nc1cc(-c2ccccc2N(C)C)cn2c(-c3ccc(F)c(Cl)c3)cnc12`: the inhibition is 0.4% (inactive). Under `CCOc1ncccc1C(=O)N(CC)CC(=O)Nc1ccc(NC(C)=O)cc1` stands -0.1% (inactive). Next, `CCOc1ccc(CN2CCN(Cc3ccon3)CC2CCO)cc1` (stereo not given): -1.1% (inactive); `Cc1ccc(C(=O)Nc2nnc(C3=COCCO3)o2)cc1C`: -0.8% (inactive); `O=C(/C(=C/c1cccc(Cl)c1)c1nc2ccccc2[nH]1)c1ccccc1`: 84.4% (active). Under `COC(=O)C1=CN(c2c(C)cc(C)cc2C)C(N)=C(C#N)C1c1cccc(F)c1` (stereo not given) stands 1.1% (inactive). Consider `Cc1cc(=O)cc(C)n1-c1ccc(Cl)c(Cl)c1`, for which the inhibition is -0.1% (inactive).

Turning to `O=C(Cn1cnc2ccccc2c1=O)NCC1COc2ccccc2O1` (stereo not given), the inhibition was -0.6% (inactive).

`O=S(=O)(Cc1cc(Cl)nc(-c2cccnc2)n1)c1ccccc1`: the inhibition was 0.8% (inactive).

Consider `Cc1c[n+]([O-])ccc1[N+](=O)[O-]`, for which the inhibition was -0.3% (inactive).

On to `CCCc1nn(C)c2c(=O)[nH]c(-c3cc(S(N)(=O)=O)ccc3OCC)nc12`, for which the inhibition was -0.3% (inactive).

Turning to `Cc1ccc(OC(=O)c2c(C)nn(-c3ccccc3)c2C)cc1`, the inhibition was -0.9% (inactive). Next, `O=C(CCN1CCc2ccccc2C(O)(c2ccccc2)C1)c1ccc2c(c1)OCCO2` (stereo not given): 2.6% (inactive); `Cc1cc(C=O)c(C)n1-c1ccc(NC2CCCCC2)c([N+](=O)[O-])c1`: 80.6% (active); `CCOc1ccc(OCC)c(NC(=O)CN(C)S(=O)(=O)c2cccc3nsnc23)c1`: -0.3% (inactive). Under `Cc1ccc(S(=O)(=O)N(C)C)cc1NC(=O)COC(=O)/C=C/c1cccs1` stands -1.3% (inactive); under `Cc1ccc(Nc2nc(CSc3nnc(-c4ccncc4)n3-c3ccccc3C)cs2)cc1`, 2.2% (inactive). As to `COc1ccc(C(=O)NCc2nnc(SCC(=O)Nc3cccc(OC)c3)o2)cc1`, the inhibition was -0.9% (inactive). As to `FC(F)(F)COc1nc(N2CCCCC2)nc(N2CCNCC2)n1`, the inhibition is 78.3% (active). Next, `COCCN(C(=O)CCC(=O)Nc1nccs1)C(C(=O)NC(C)(C)C)c1ccc(Cl)cc1` (stereo not given): 0.1% (inactive); `Cc1nnc(SCC(=O)N(C(C)C)C(C)C)nc1C`: -1.3% (inactive). Under `Cc1occc1-c1nnc(SCC(=O)NC2(C#N)CCCC2)n1C` stands -0.8% (inactive); under `COc1ccc(OC)c(C(=O)NC2CCCc3c2cnn3-c2cc(C)cc(C)c2)c1` (stereo not given), 1.5% (inactive); under `COc1cc(CNCc2ccc(OC)c3ccccc23)cc(OC)c1OC`, 90.9% (active). Under `C[C@H](NS(=O)(=O)c1ccc(Cl)cc1)C(=O)OCC(=O)N1CCOCC1` stands 1.4% (inactive); under `O=C1[C@@H]2C(c3cccnc3)=NO[C@@H]2C(=O)N1c1ccc(Cl)cc1Cl`, 2.7% (inactive); under `CN(c1ccccc1)S(=O)(=O)c1ccc(Cl)c(C(=O)OCC(N)=O)c1`, 1.9% (inactive). As to `CN(Cc1ccc(F)cc1Cl)S(=O)(=O)c1cccs1`, the inhibition was -2.3% (inactive). Next, `O=C(Nc1nc2ccc([N+](=O)[O-])cc2s1)c1ccc(S(=O)(=O)N2CCCc3ccccc32)cc1`: 78.1% (active). Under `CC(C)Cc1nnc(NC(=O)CCC(=O)Nc2ccc3cn[nH]c3c2)s1` stands 2% (inactive).

As for `O=C(Nc1ccccc1)c1ccccc1NC(=O)C(F)(F)F`, the inhibition was 57.7% (active). Under `CC1(c2ccc3ccccc3c2)NC(=O)N(CC(N)=O)C1=O` (stereo not given) stands 1% (inactive).
